The first experiment concerns the target ALX3 (Homo sapiens, UniProt O95076 139-225, L168V). Nature of the experiment: PBM; 200 nM protein, PBS. As to conditions: dsDNA, one strand shown.
MSX2, sequence (P35548 130-214 F161Y): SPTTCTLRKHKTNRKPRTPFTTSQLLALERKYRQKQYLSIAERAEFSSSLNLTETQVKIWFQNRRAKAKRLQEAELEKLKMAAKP
VAX1 (Homo sapiens, UniProt Q5SQQ9 86-172, K157R), sequence (Q5SQQ9 86-172 K157R): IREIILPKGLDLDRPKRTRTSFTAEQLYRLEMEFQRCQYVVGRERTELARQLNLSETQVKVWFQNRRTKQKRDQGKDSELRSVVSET
ALX3 (Homo sapiens, UniProt O95076 139-225, L168V), sequence (O95076 139-225 L168V): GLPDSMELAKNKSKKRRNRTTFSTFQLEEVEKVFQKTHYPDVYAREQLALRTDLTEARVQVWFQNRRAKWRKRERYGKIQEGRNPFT
HOXA7, sequence (P31268 116-202 W177C): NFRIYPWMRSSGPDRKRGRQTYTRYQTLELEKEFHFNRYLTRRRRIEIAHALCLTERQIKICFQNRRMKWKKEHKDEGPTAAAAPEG
Regarding CGAGCGAC, the binding signal was 7.74 upbm affinity estimate (log intensity, higher = more binding, comparable within an allelic series).

Take GACCCAGC: the binding signal was 7.79 upbm affinity estimate (log intensity, higher = more binding, comparable within an allelic series).

For GCCGCAGC, the binding signal is 7.74 upbm affinity estimate (log intensity, higher = more binding, comparable within an allelic series).

In the next experiment the target is PROP1 (Homo sapiens, UniProt O75360 56-141, F88S). As to the kind of experiment: PBM; 200 nM protein, PBS. As to conditions: dsDNA, one strand shown.
PROP1, sequence (O75360 56-141 F88S): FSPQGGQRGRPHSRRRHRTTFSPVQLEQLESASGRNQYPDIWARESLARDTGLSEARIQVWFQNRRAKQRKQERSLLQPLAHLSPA
For GCTTGGCC, the binding signal is 6.65 upbm affinity estimate (log intensity, higher = more binding, comparable within an allelic series).

On to CCCGGACG, for which the binding signal was 6.37 upbm affinity estimate (log intensity, higher = more binding, comparable within an allelic series).

With GCCAGGGC, the binding signal is 6.44 upbm affinity estimate (log intensity, higher = more binding, comparable within an allelic series).

A further experiment concerns the target MSX2 (Homo sapiens, UniProt P35548 130-214, F161Y). Nature of the experiment: PBM; 200 nM protein, PBS. The note with it: dsDNA, one strand shown.
Turning to CCCGGACG, the binding signal was 9.4 upbm affinity estimate (log intensity, higher = more binding, comparable within an allelic series).

GCGCGCCC: the binding signal is 9.62 upbm affinity estimate (log intensity, higher = more binding, comparable within an allelic series).

As for GCCAGGGC, the binding signal is 9.44 upbm affinity estimate (log intensity, higher = more binding, comparable within an allelic series).

The next experiment deals with VAX1 (Homo sapiens, UniProt Q5SQQ9 86-172, T142I). Nature of the experiment: PBM; 200 nM protein, PBS. The note with it: dsDNA, one strand shown.
VAX1 (Homo sapiens, UniProt Q5SQQ9 86-172, T142I), sequence (Q5SQQ9 86-172 T142I): as the sequence (Q5SQQ9 86-172 K157R) above, with T57I, R72K counted along it
Turning to GGGGTACC, the binding signal is 7.26 upbm affinity estimate (log intensity, higher = more binding, comparable within an allelic series).

For the sequence CCCCTCGG, the binding signal was 7.07 upbm affinity estimate (log intensity, higher = more binding, comparable within an allelic series).

Regarding CGAGCGAC, the binding signal was 7.15 upbm affinity estimate (log intensity, higher = more binding, comparable within an allelic series).

As for CCGGGAGG, the binding signal was 7.12 upbm affinity estimate (log intensity, higher = more binding, comparable within an allelic series).

Regarding CACGGGGG, the binding signal was 7.14 upbm affinity estimate (log intensity, higher = more binding, comparable within an allelic series).

In the case of CAAGGCCC, the binding signal was 7.07 upbm affinity estimate (log intensity, higher = more binding, comparable within an allelic series).

As for GCCAGGGC, the binding signal was 7.16 upbm affinity estimate (log intensity, higher = more binding, comparable within an allelic series).

The target of a further experiment is HOXA2 (Homo sapiens, UniProt O43364 129-215, Y150S). Nature of the experiment: PBM; 200 nM protein, PBS. The note with it: dsDNA, one strand shown.
HOXA2 (Homo sapiens, UniProt O43364 129-215, Y150S), sequence (O43364 129-215 Y150S): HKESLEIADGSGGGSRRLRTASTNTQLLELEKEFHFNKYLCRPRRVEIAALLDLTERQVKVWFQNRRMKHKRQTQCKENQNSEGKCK
Take CCATTAAC: the binding signal is 10.7 upbm affinity estimate (log intensity, higher = more binding, comparable within an allelic series).

As for CCCCTCGG, the binding signal is 10.4 upbm affinity estimate (log intensity, higher = more binding, comparable within an allelic series).

On to CACGGGGG, for which the binding signal was 10.4 upbm affinity estimate (log intensity, higher = more binding, comparable within an allelic series).

In the case of GCCAGGGC, the binding signal is 10.4 upbm affinity estimate (log intensity, higher = more binding, comparable within an allelic series).

A further experiment addresses HOXA7 (Homo sapiens, UniProt P31268 116-202, W177C). Nature of the experiment: PBM; 200 nM protein, PBS. The note with it: dsDNA, one strand shown.
CCATTAAC: the binding signal is 8.86 upbm affinity estimate (log intensity, higher = more binding, comparable within an allelic series).

Take GCCATTAA: the binding signal was 8.78 upbm affinity estimate (log intensity, higher = more binding, comparable within an allelic series).

Consider CCCGGACG, for which the binding signal was 8.37 upbm affinity estimate (log intensity, higher = more binding, comparable within an allelic series).

For another experiment, the target named is HOXA4 (Homo sapiens, UniProt Q00056 201-287, W262F). As to the kind of experiment: PBM; 200 nM protein, PBS. As to conditions: dsDNA, one strand shown.
HOXA4, sequence (Q00056 201-287 W262F): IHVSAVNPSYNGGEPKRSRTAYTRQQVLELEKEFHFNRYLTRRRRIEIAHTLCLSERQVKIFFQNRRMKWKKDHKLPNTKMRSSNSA
CCATTAAC: the binding signal is 11.5 upbm affinity estimate (log intensity, higher = more binding, comparable within an allelic series).

For CCAGGGCC, the binding signal was 9.73 upbm affinity estimate (log intensity, higher = more binding, comparable within an allelic series).

For the sequence CCCTTCCG, the binding signal was 10 upbm affinity estimate (log intensity, higher = more binding, comparable within an allelic series).

Take CGGAGGGA: the binding signal was 9.79 upbm affinity estimate (log intensity, higher = more binding, comparable within an allelic series).

With AGTTAATG, the binding signal was 11.4 upbm affinity estimate (log intensity, higher = more binding, comparable within an allelic series).

For GCCAGGGC, the binding signal is 9.81 upbm affinity estimate (log intensity, higher = more binding, comparable within an allelic series).

For the sequence GGGAGGAC, the binding signal was 9.92 upbm affinity estimate (log intensity, higher = more binding, comparable within an allelic series).

Take CCCCCTGC: the binding signal was 9.59 upbm affinity estimate (log intensity, higher = more binding, comparable within an allelic series).

The next experiment deals with ALX3 (Homo sapiens, UniProt O95076 139-225, N203S). As to the kind of experiment: PBM; 200 nM protein, PBS. As to conditions: dsDNA, one strand shown.
ALX3 (Homo sapiens, UniProt O95076 139-225, N203S), sequence (O95076 139-225 N203S): as the sequence (O95076 139-225 L168V) above, with V30L, N65S counted along it
Regarding CGAGCGAC, the binding signal was 7.82 upbm affinity estimate (log intensity, higher = more binding, comparable within an allelic series).

For the sequence GACCCAGC, the binding signal is 7.8 upbm affinity estimate (log intensity, higher = more binding, comparable within an allelic series).

On to GCCGCAGC, for which the binding signal is 7.75 upbm affinity estimate (log intensity, higher = more binding, comparable within an allelic series).

The target of the next experiment is HOXA2 (Homo sapiens, UniProt O43364 129-215). As to the kind of experiment: PBM; 200 nM protein, PBS. The note with it: dsDNA, one strand shown.
HOXA2 (Homo sapiens, UniProt O43364 129-215), sequence (O43364 129-215): as the sequence (O43364 129-215 Y150S) above, with S22Y counted along it
As to CCATTAAC, the binding signal is 12 upbm affinity estimate (log intensity, higher = more binding, comparable within an allelic series).

As to CCCCTCGG, the binding signal is 7.11 upbm affinity estimate (log intensity, higher = more binding, comparable within an allelic series).

CACGGGGG: the binding signal was 7.04 upbm affinity estimate (log intensity, higher = more binding, comparable within an allelic series).

As to GCCAGGGC, the binding signal was 6.74 upbm affinity estimate (log intensity, higher = more binding, comparable within an allelic series).

The next experiment has as its target VAX1 (Homo sapiens, UniProt Q5SQQ9 86-172, K157R). Nature of the experiment: PBM; 200 nM protein, PBS. The note with it: dsDNA, one strand shown.
GGGGTACC: the binding signal was 7.1 upbm affinity estimate (log intensity, higher = more binding, comparable within an allelic series).

Regarding CCCCTCGG, the binding signal was 7.1 upbm affinity estimate (log intensity, higher = more binding, comparable within an allelic series).

Turning to CGAGCGAC, the binding signal was 7.05 upbm affinity estimate (log intensity, higher = more binding, comparable within an allelic series).

In the case of CCGGGAGG, the binding signal is 7.11 upbm affinity estimate (log intensity, higher = more binding, comparable within an allelic series).

With CACGGGGG, the binding signal was 7.08 upbm affinity estimate (log intensity, higher = more binding, comparable within an allelic series).

Turning to CAAGGCCC, the binding signal is 6.96 upbm affinity estimate (log intensity, higher = more binding, comparable within an allelic series).

Consider GCCAGGGC, for which the binding signal was 7.15 upbm affinity estimate (log intensity, higher = more binding, comparable within an allelic series).

The target of a further experiment is HOXB6 (Homo sapiens, UniProt P17509 132-218). Nature of the experiment: PBM; 200 nM protein, PBS. The note with it: dsDNA, one strand shown.
HOXB6, sequence (P17509 132-218): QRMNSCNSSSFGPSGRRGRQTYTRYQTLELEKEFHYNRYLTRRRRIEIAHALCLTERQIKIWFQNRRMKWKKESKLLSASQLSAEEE
Turning to CCATTAAC, the binding signal is 12 upbm affinity estimate (log intensity, higher = more binding, comparable within an allelic series).

GGGGTACC: the binding signal was 9.04 upbm affinity estimate (log intensity, higher = more binding, comparable within an allelic series).

GCCATTAA: the binding signal was 12.2 upbm affinity estimate (log intensity, higher = more binding, comparable within an allelic series).

Turning to CCCCTCGG, the binding signal is 8.89 upbm affinity estimate (log intensity, higher = more binding, comparable within an allelic series).

Regarding AGTTAATG, the binding signal is 11.7 upbm affinity estimate (log intensity, higher = more binding, comparable within an allelic series).

The record behind these values is article PMC11006913.
